Assay results reported in the supplement of paper PMC6555819.

Tested on: VDR:RXRa (NR concentration 270 nM, RXRa partner concentration 90 nM)
Assay: PBM binding z-score (relative to random genomic background probes); higher = stronger binding; sequences stand for … in GC…GCGATTGACAGCGTAGAATGAAGG
Procedure: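 Protein-binding microarray (Agilent 4x180K custom design, double-stranded 60-nt probes: 5' GC cap, 34-nt variable region, 24-nt constant primer region; full probe sequence given). Purified or IVT nuclear receptor:RXRα heterodimers (3:1 NR:RXRα, mostly 270:90 nM) or homodimers were incubated for 1 h in PBS with 2% milk and no ligand, then detected with Alexa488 antibodies. Fluorescence from o1-orientation probes (~5 replicates averaged) was converted to z-scores against 500 random hg19 background probes. Variable regions are seed direct-repeat (DR0–DR5) sites, all their single-nucleotide variants and half-site ablations.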

Point of comparison: AATACAGGGTCACTAGGGCAGAGTAGGTACGAAT, PBM binding z-score 4.5. Against it:
- GCAGACAGGAGAAACGCAGGTAACTCAGGGTGGC — lower, -0.548
- ATATGTAGGTTACATCCGGCTCATTCAGGCTATG — lower, 0.412
- CCGGCTGGGGCAGAAAGGTTACCATACCATCCGG — lower, 0.63
- ATCTCTAGGTAACGAAGTTCAGTGAATGCCGAAC — lower, 2.56
- TGATATAGGTAAAAGGTGAAAGTCGGTGTGGTAA — lower, 1.33
- AGTCAAAGTTCAGGACCAGGTAACGTAAAGCACG — lower, 2.41
- CGAACTAGGTCAAGAGGTCAAAGTCCGCTTCCCG — higher, 6.13
- ATACCAAGGTGATCGTGCGGTCGTTGATACTAAC — lower, 0.18
- ACTATTAGTGGACTTAGGGCAACCGATACGACGC — lower, 0.119
- CCGACTGGGGCAAGGTTACTATAACGCACAGCCA — lower, 0.0885
- ATGGAAAGGTCGACGAGGTGAGTATACACCGTTT — higher, 5.25
- ATCTCCAGGTAAGACTCAGTTCAGTGAAGAACGC — lower, 1.05
- CCTTACGGGTCAAGGTTAGAGCACGGGTGGTACG — lower, 3.08
- ACAGATAGGTGATGAAGGTAACTCAGGCTATCAT — lower, 0.219
- CCTATTAGTTGACCATAAGGGCAAGCGAAGCTCG — lower, 0.92
- ATCGAAAGGTCGAAGGTGAGAATACCCACCCGAA — lower, 2.7
- TCATATAGGTAAAAGGTGTAAGTCGGTGTGGTAA — lower, 0.727
- ACTAGTTGGTCAGCTGAGGGCACACACAATTCGG — lower, 1.2
- GGAACGAGGGGATTCGAGTTGATAGCATGGCGAT — lower, 0.173
- TCGAGTAGGTTACCAATGGGGCATTCAGCTTTCT — lower, 0.0745
- TCAGACAGGGGAAGGTAACTCAGGTACGCAGTCG — lower, 0.795
- GCAGACAGCTGAAACGCAGGTAACTCAGGGTGGC — lower, -0.826
- GTACCAAGGTGAATAGATCGTTGATGAGTAGGCG — lower, -0.155
- CGTTACGGGTCAAGGTTATAGCACGGGTGGTACG — lower, 3.62
- TCTGCTAGGGCAACGATGGTCAGCTAATCTGCTA — lower, -0.552
- ACTTACGGGTCAACGAGGTTATATCACGCGTATA — higher, 7.44
- AATACAGCGTCACTAGGCCAGAGTAGGTACGAAT — lower, -0.29
- CAAACTAGGTCACCGGAGGGTCAAAGTCCGCATG — higher, 5.82
- TAGCCTAGGTCATTCAGCGGCCAGTATAGAAAGC — lower, 2.62
- TCTAGCAGGCAAGAGGGTCACTCAAGAGGTACGG — lower, 2.01
- CCGACCGGGGCATAAGGTTACCATAAGCCAGCCC — lower, 0.666
- ACTAGCAGGCCAAGCTTGGGTCACTCAAACAAAG — lower, 0.122
- AGCATGAGGTTATTAAGATCAGGGAATTGCGGTC — lower, 2.36
- CCGACTGGGGCAGAAAGGTCACCATACCATCCGG — lower, 4.43
- GCTTGTAGATCAAGGTTAAGAACGACTAAGCTAA — lower, 0.288
- GCTAGCAGGCCATTTGGGTCACTCCATGACGGGC — lower, 0.513
- TCATATAGGTAATACAGGTGAAAGTCGGCATCTA — lower, 1.31
- CGTCCAAGGTCATGGTCAGTGAAAGAGACTCGAA — lower, 4.3
- GCTATTAGTTTAAAGGGCAACCGAATGATTCTCG — lower, 0.65
